# Measured values published in the supplement of paper PMC6279402.
# Where a name gives a salt, the structure may show the parent alone. ± gives the standard deviation of the averaged measurements.
# Tested on: A549
# Assay: relative viability (normalised to negative control = 1, bortezomib = 0) (fraction); higher = less cytotoxic
# Details: inflammatory serum-free RHB-A with cytokines + LPS, 5 d + 24 h CellTiter-Blue
# Method: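 A549 KRAS-mutant NSCLC cells, pre-treated 5 µM GSK126 or vehicle (DMSO), were seeded at 250 cells/well in 384-well plates in serum-free RHB-A medium with inflammatory cytokines/LPS and treated with Selleck kinase inhibitor and NCI oncology compounds at 30 or 300 nM in triplicate, refreshed at 48 h. Viability was read by CellTiter-Blue after 5 d plus 24 h and normalised per plate with cellHTS2 (mean of bortezomib positive control = 0, mean of negative control = 1).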
# [1] = compound 30 nM, GSK126 pretreatment: 5 uM GSK126
# [2] = compound 30 nM, GSK126 pretreatment: none (vehicle)
# [3] = compound 300 nM, GSK126 pretreatment: 5 uM GSK126
# [4] = compound 300 nM, GSK126 pretreatment: none (vehicle)
Compound,relative viability [1],relative viability [2],relative viability [3],relative viability [4]
Oc1ncc(N(CCCl)CCCl)c(O)n1 [Uracil mustard],0.792 ± 0.024,0.801 ± 0.027,0.81 ± 0.029,0.87 ± 0.03
O=P1(N(CCCl)CCCl)NCCCO1 (stereo not given) [Cyclophosphamide monohydrate; Cyclophosphamide],0.799 ± 0.035,0.813 ± 0.086,0.877 ± 0.031,0.941 ± 0.1
C=C1C[C@@H]2[C@H](CC[C@]3(C)C(=O)CC[C@@H]23)[C@@]2(C)C=CC(=O)C=C12 [Exemestane],0.797 ± 0.073,0.82 ± 0.079,0.839 ± 0.17,0.971 ± 0.086
Cn1c(CCCC(=O)O)nc2cc(N(CCCl)CCCl)ccc21 [bendamustine hydrochloride],0.713 ± 0.012,0.729 ± 0.045,0.784 ± 0.012,0.865 ± 0.056
O=P1(NCCCl)OCCCN1CCCl (stereo not given) [Ifosfamide],0.792 ± 0.087,0.806 ± 0.063,0.803 ± 0.16,0.91 ± 0.11
Cn1cc(C2=C(c3cn(C4CCN(Cc5ccccn5)CC4)c4ccccc34)C(=O)NC2=O)c2ccccc21 [Enzastaurin],0.823 ± 0.11,0.831 ± 0.05,0.789 ± 0.042,0.802 ± 0.037
CCN1CCN(C(=O)Cc2ccc(Nc3ncc(F)c(Nc4ccc(C(=O)Nc5ccccc5Cl)cc4)n3)cc2)CC1 [Aurora A Inhibitor I],0.988 ± 0.045,1.02 ± 0.032,0.808 ± 0.14,0.671 ± 0.027
Cc1c(N)nc([C@H](CC(N)=O)NC[C@H](N)C(N)=O)nc1C(=O)N[C@H](C(=O)N[C@H](C)[C@@H](O)[C@H](C)C(=O)N[C@H](C(=O)NCCc1nc(-c2nc(C(=O)NCCC[S+](C)C)cs2)cs1)[C@@H](C)O)[C@@H](OC1OC(CO)C(O)C(O)C1OC1OC(CO)C(O)C(OC(N)=O)C1O)c1cnc[nH]1 (stereo not given in full) [Bleomycin sulfate],0.821 ± 0.13,0.871 ± 0.061,0.739 ± 0.064,0.84 ± 0.069
N[C@@H](Cc1ccc(N(CCCl)CCCl)cc1)C(=O)O [Melphalan],0.835 ± 0.054,0.819 ± 0.11,0.874 ± 0.13,0.876 ± 0.068
N.N.[Cl][Pt][Cl] [Cisplatin],0.813 ± 0.035,0.812 ± 0.029,0.839 ± 0.099,0.875 ± 0.018
